The nature of experiment [1]: NCI Yeast Anticancer Drug Screen. Data for the rad50 strain (AID 155).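 Further: 0% = growth of vehicle-only cultures of the same strain.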 To be noted: S. cerevisiae rad50 strain growth inhibition; at 50.0 µM; active compounds read high. The gist of the method:
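Relative growth inhibition (compound vs vehicle) was measured in yeast with a defined repair-gene alteration.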

Experiment [2] in a line: NCI Yeast Anticancer Drug Screen. Data for the mec2-1 strain (AID 157). To be noted: S. cerevisiae mec2-1 strain, at 50.0 µM, active compounds read high. In outline:
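Vehicle-treated cultures served as reference for growth inhibition of compound-exposed mec2-1 yeast.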

Experiment [3] can be described thus: NCI Yeast Anticancer Drug Screen. Data for the sgs1 mgt1 strain (AID 161).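 Further: 0% = growth of cultures given vehicle only.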 The note with it: S. cerevisiae sgs1 mgt1 strain, at 50.0 µM, active compounds read high. The gist of the method: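 Mutant yeast exposed to compound; growth scored against vehicle-only wells.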
A short description of experiment [4]: NCI Yeast Anticancer Drug Screen. Data for the cln2 rad14 strain (AID 165).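 Further: 0% = growth equal to vehicle treated cultures.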 The note with it: S. cerevisiae cln2 rad14 strain, at 50.0 µM, active compounds read high. In outline: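 Each compound was tested on cln2 rad14 yeast. Inhibition of growth was calculated against vehicle-exposed controls.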
Experiment [5] is described as follows: NCI Yeast Anticancer Drug Screen. Data for the bub3 strain (AID 167). To be noted: S. cerevisiae bub3 mutant strain, at 50.0 µM, active compounds read high. The gist of the method: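 Screening used yeast with an engineered genetic alteration affecting cell cycle control. Compound-exposed cultures were compared with vehicle cultures, and reduced growth was taken as inhibition.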

The nature of experiment [6]: NCI Yeast Anticancer Drug Screen. Data for the mlh1 rad18 strain (AID 175). To be noted: S. cerevisiae mlh1 rad18 strain growth inhibition; at 50.0 µM; active compounds read high. The gist of the method:
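Vehicle-treated cultures served as the reference for growth inhibition in a yeast strain carrying DNA damage repair alterations exposed to each compound.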

Each structure is given as a SMILES string. About 79,000 compounds went through this panel and 15% of them were active in at least one assay; those are over-represented in the sample as a whole. Values without a mark were called inactive. Active and inactive are the calls of the source. No stated cut-off is given here; in the data, active means growth inhibition above about 70%; inactive means the rest.

With `CCSC(C(O)C(O)C(O)C(O)CO)n1cnc2c(SC)ncnc21` (stereo unspecified), the growth inhibition in experiment [1] is 20.1%; in experiment [2], -15.3%; in experiment [3] it was 1.05%; in experiment [4], -26%; in experiment [5], -4.95%; in experiment [6], -3.85%.

On to `CCOC(=O)C(=O)O`, for which the growth inhibition in experiment [1] is 12.3%; in experiment [2] it was -9.3%; in experiment [3], -4.85%; in experiment [4] it was -7.8%; in experiment [5], -5.05%; in experiment [6], -5.7%.

On to `O=C(O)CCNC(=O)c1ccccc1O`, for which the growth inhibition in experiment [1] is -41.5%; in experiment [2], -8.5%; in experiment [3] it was -17.1%; in experiment [4] it was -53.8%; in experiment [5] it was -18.1%; in experiment [6] it was -56.8%.

Turning to `Cc1ccc(C)c2nc3c(C)ccc(C)c3cc12`, the growth inhibition in experiment [1] is 22.5%; in experiment [2], 1.4%; in experiment [3] it was 13%; in experiment [4], -25.9%; in experiment [5], -0.45%; in experiment [6], 14.3%.

For `CCS(=O)(=O)/C=C/c1cccnc1`, the growth inhibition in experiment [1] was 0.45%; in experiment [2], -4.8%; in experiment [3], -11.4%; in experiment [4], -51.5%; in experiment [5], 3.05%; in experiment [6] it was 9.5%.

`CC1=CCC(C#N)N(C)C1c1ccccc1` (stereo unspecified): the growth inhibition was 2% in experiment [1]; -5.25% in experiment [2]; -13.4% in experiment [3]; -48.1% in experiment [4]; -12.3% in experiment [5]; 8.85% in experiment [6].

Turning to `O=c1ncc2ccccc2[nH]1`, the growth inhibition in experiment [1] is -19.9%; in experiment [2], -10.7%; in experiment [3], -9.6%; in experiment [4], -4.3%; in experiment [5], -12.8%; in experiment [6], -23.9%.

For the molecule `CCOC(=O)C(C)(C)Oc1ccc(N=[N+]=[N-])cc1`, the growth inhibition in experiment [1] is 13.1%; in experiment [2], 9.15%; in experiment [3], 41.5%; in experiment [4], 4.35%; in experiment [5], 5.8%; in experiment [6], 19.6%.

As to `CN(c1ccccc1)S(=O)(=O)c1cccc([N+](=O)[O-])c1`, the growth inhibition in experiment [1] is -25.3%; in experiment [2], -44.5%; in experiment [3] it was 0%; in experiment [4] it was -9.5%; in experiment [5] it was 24.3%; in experiment [6], -1.55%.

In the case of `O=c1cc(-c2ccccc2)[nH]c2ccc(N3CCOCC3)cc12`, the growth inhibition in experiment [1] was -37.7%; in experiment [2], 0.25%; in experiment [3], -41.6%; in experiment [4], -18.9%; in experiment [5], -15.8%; in experiment [6], -31.4%.

Turning to `CC1CC(Cc2ccccc2CC2CC(C)OC2=O)C(=O)O1` (stereo unspecified), the growth inhibition was 6.95% in experiment [1]; 12.6% in experiment [2]; -0.1% in experiment [3]; 10.8% in experiment [4]; 10.8% in experiment [5]; 22.9% in experiment [6].

In the case of `CC(C)CC(=O)C(C)C(C)C` (stereo unspecified), the growth inhibition was 12.4% in experiment [1]; -1.85% in experiment [2]; 4.25% in experiment [3]; -4.25% in experiment [4]; 4% in experiment [5]; 1.5% in experiment [6].

For the molecule `NC(C(=O)O)C(C(F)(F)F)C(F)(F)F` (stereo unspecified), the growth inhibition in experiment [1] is 0.95%; in experiment [2], -15.2%; in experiment [3], 4.5%; in experiment [4], 1.55%; in experiment [5] it was -15.7%; in experiment [6] it was 6.5%.

Consider `NCCCOC12CC3CC(CC(C3)C1)C2`, for which the growth inhibition in experiment [1] was 6.1%; in experiment [2], -4.05%; in experiment [3], 38.8%; in experiment [4] it was -50.4%; in experiment [5] it was 7.6%; in experiment [6], 15.8%.

Turning to `NC(N)=NNC(=O)C(=O)O`, the growth inhibition in experiment [1] was -4.5%; in experiment [2], -7.9%; in experiment [3], 3.85%; in experiment [4], -19.5%; in experiment [5] it was -7.6%; in experiment [6], 7.9%.

As for `OCCN(CCO)c1ccc2c(C(F)(F)F)cc(C(F)(F)F)nc2n1`, the growth inhibition in experiment [1] was 0.45%; in experiment [2], -8.25%; in experiment [3], 15.8%; in experiment [4], 0.7%; in experiment [5], 10.6%; in experiment [6] it was 16.1%.

Take `C=CCc1ccc(O)c(OC)c1`: the growth inhibition in experiment [1] is 36%; in experiment [2], -3.25%; in experiment [3], -10.4%; in experiment [4], 9.7%; in experiment [5], 26.4%; in experiment [6], 25%.

Turning to `CCOC(=O)c1cnc(SC)nc1Nc1cccc(Cl)c1Cl`, the growth inhibition is 1.15% in experiment [1]; 99% (active) in experiment [2]; 35.9% in experiment [3]; 98.1% (active) in experiment [4]; 98.8% (active) in experiment [5]; 25.1% in experiment [6].

As for `COCCCNC1=C(C#N)C(=O)NC(c2cccc([N+](=O)[O-])c2)S1` (stereo unspecified), the growth inhibition in experiment [1] was -9.7%; in experiment [2], -27.4%; in experiment [3] it was 1.75%; in experiment [4] it was 7.85%; in experiment [5] it was -9.8%; in experiment [6] it was -32.7%.

Turning to `O=C(C[n+]1ccc2ccccc2c1)c1ccc(Br)cc1`, the growth inhibition is -17.1% in experiment [1]; 12.3% in experiment [2]; 1.8% in experiment [3]; -0.65% in experiment [4]; -11.9% in experiment [5]; 28.9% in experiment [6].

On to `Clc1ccc(C2ON=C(c3ccccc3)N2C23CC4CC(CC(C4)C2)C3)c(Cl)c1` (stereo unspecified), for which the growth inhibition in experiment [1] was -18.9%; in experiment [2], -26.4%; in experiment [3] it was -12.4%; in experiment [4], -48.6%; in experiment [5], -21.4%; in experiment [6] it was -21.5%.
